An excerpt weighted towards active compounds, which were near 2.5% of everything screened.
Lassa entry inh = Lassa virus entry inhibition. Lassa virus pseudotype entry inhibition, cell reporter. Potency, µM (series often up to 37.9 µM), for inactives: at the highest dose activity change, negative = inhibition, most hits filed as inhibitors. 300,000 tested, 1.2% active. AID 540256; calls by dose curve; tested in HEK293 cells; further: nearly all actives have a fitted effect of over 50% in size
Vaccinia mCherry = inhibitors of vaccinia virus infection (mCherry reporter signal); AID 720579; Vaccinia virus mCherry reporter infection, fluorescence; 310,000 tested, 0.63% active; Potency, µM (series often up to 36.5 µM), without a hit: at the top dose activity change, negative = inhibition, most hits filed as inhibitors; calls by dose curve; tested in A549 cells; further: nearly all actives have a fitted effect of over 35% in size
VACV Venus inh = inhibitors of vaccinia virus (Venus reporter); Vaccinia virus Venus reporter expression, fluorescence; Potency, µM (highest dose often 36.5 µM), for inactives: at the highest dose activity change, negative = inhibition, actives largely listed as inhibitors; 330,000 tested, 0.46% active; calls by dose curve; tested in A549 cells; further: nearly all actives have a fitted effect of over 30% in size
Marburg entry inh = inhibitors of Marburg virus binding or cell entry | Marburg virus pseudotyped entry inhibition, cell reporter | Potency, µM (doses to about 37.8 µM), for inactives: top-dose activity change, negative = inhibition, hits mostly inhibitors | 300,000 tested, 1.8% active; calls by dose curve; tested in HEK293 cells
* hit, by the source's call; [ ] = dose if it differs, or a comment. On the % scale 0 is the no-effect control and ±100 the full control effect; potency means the concentration at half of the fitted maximal effect.

How did CC(C)CNc1nnnc2c1sc1nc(N3CCOCC3)c3c(c12)CC(C)(C)SC3 do in these assays?
Lassa entry inh: 14µM*; Vaccinia mCherry: inconclusive; VACV Venus inh: -16%; Marburg entry inh: inconclusive

What do the screens show for `Cc1ccc(N(C)C(=O)c2cnc(N3CCOCC3)c3ccccc23)cc1C`?
Lassa entry inh: inconclusive; Vaccinia mCherry: -5%; VACV Venus inh: -7%

Results for COc1ccc2cc(-c3cc(C(=O)O)c4ccccc4n3)ccc2c1 ?
Lassa entry inh: 0.35µM*; Vaccinia mCherry: 10µM*; VACV Venus inh: 4%; Marburg entry inh: 0.71µM*

What do the screens show for `COc1cccc(Cc2nc3ccccc3nc2SCC(=O)N2CCCCC2C)c1` (stereo not given)?
Lassa entry inh: 11µM*; Vaccinia mCherry: -8%; VACV Venus inh: 3%

Results for CC(O)(COc1ccccc1)c1ccc2c(c1)CN(Cc1cccn1-c1ccccn1)CCO2 (stereo not given) ?
Vaccinia mCherry: -13%; VACV Venus inh: -1%

What do the screens show for `Cc1cccc(NC(=O)CSCC(=O)Nc2ccccc2N2CCCCC2)c1`?
Lassa entry inh: inconclusive; Vaccinia mCherry: inconclusive; VACV Venus inh: -4%; Marburg entry inh: 11µM*

How did COc1cccc(NC(=O)CN(C)C(=O)c2ccccc2-c2nc3ccccc3s2)c1 do in these assays?
Lassa entry inh: -19%; Vaccinia mCherry: -27%; VACV Venus inh: -19%; Marburg entry inh: 7.1µM*

How did CN(C)C(=O)OC1CNC(C#Cc2cc3ncnc(Nc4ccc(OCc5cccc(F)c5)c(Cl)c4)c3s2)C1 (stereo not given) do in these assays?
Lassa entry inh: 5µM*

How did C(=C\c1ccnc2ccccc12)/c1ccc(N2CCOCC2)cc1 do in these assays?
Vaccinia mCherry: 163%; VACV Venus inh: 179%

Results for Cc1[nH]c2ccc(-c3nnc(SCC(=O)c4ccccc4F)o3)cc2c1C ?
Lassa entry inh: 8.9µM*; Vaccinia mCherry: -24%; VACV Venus inh: -10%; Marburg entry inh: inconclusive

Results for O=C(/C=C\Nc1ccccn1)c1ccc(Cl)cc1 ?
Lassa entry inh: inconclusive; Vaccinia mCherry: -14%; VACV Venus inh: -13%; Marburg entry inh: 6.5µM*

What do the screens show for `COc1cc(CNn2c(C)n[nH]c2=S)cc(Br)c1OCc1ccc(F)cc1`?
Lassa entry inh: inconclusive; Vaccinia mCherry: -25%; VACV Venus inh: -14%; Marburg entry inh: -22%

Results for COC(=O)C1=C(C)N(Cc2ccccc2)C(=S)NC1c1cccc(C(F)(F)F)c1 (stereo not given) ?
Marburg entry inh: -35%[14.2 µM]

Results for Cc1ccc(Cc2nc3ccccc3nc2SCC(=O)N2CCCCC2C)cc1 (stereo not given) ?
Lassa entry inh: inconclusive; Vaccinia mCherry: -8%; VACV Venus inh: -15%

How did CC(C)CON=C1C[C@@H](O)[C@@H](O)[C@@H]2[C@H]3C(=O)N(c4cccc(Oc5ccccc5)c4)C(=O)[C@@H]3CC[C@H]12 do in these assays?
Marburg entry inh: -1%[14.2 µM]

What do the screens show for `COC(=O)[C@]1(CC=Cc2ccccc2)C=C[C@@H](C)[C@H](c2ccccc2Br)N1C(=O)C(F)(F)F`?
Marburg entry inh: 13%[14.2 µM]

What do the screens show for `CCc1c(C(=O)Nc2ncn(Cc3cccc(C)c3)n2)csc1C`?
Lassa entry inh: 6%; Marburg entry inh: 17%

How did COc1cccc([C@H]2/C(=C(\O)c3ccc(C)cc3)C(=O)C(=O)N2Cc2ccco2)c1 do in these assays?
Marburg entry inh: 21%[46.1 µM]

What do the screens show for `COC(=O)c1cc(CNC(=O)c2cccc(C)c2)cc(NC(=O)c2ccncc2)c1`?
Vaccinia mCherry: -8%; VACV Venus inh: 2%

How did COc1cc(CNC(C)c2ccccc2)cc(Br)c1OCc1ccc(F)cc1 (stereo not given) do in these assays?
Lassa entry inh: inconclusive; Vaccinia mCherry: inconclusive; VACV Venus inh: inconclusive; Marburg entry inh: 3.5µM*

How did COC(=O)[C@H]1[C@@H](c2cccc(C(F)(F)F)c2)NC(=O)N(Cc2ccccc2)[C@@H]1C do in these assays?
Marburg entry inh: 25%[14.2 µM]

What do the screens show for `O=C1C(=O)c2ccccc2C(O)=C1c1ccccc1F`?
Lassa entry inh: 4%; Vaccinia mCherry: inactive; VACV Venus inh: -3%; Marburg entry inh: -14%

What do the screens show for `O=C(CN1CCN(c2ccccn2)CC1)Nc1cccc(Cl)c1Cl`?
Lassa entry inh: 7.1µM*; Vaccinia mCherry: inactive; VACV Venus inh: -5%; Marburg entry inh: -31%

How did O=[N+]([O-])c1ccc(-n2nnnc2-c2ccccc2)c([N+](=O)[O-])c1 do in these assays?
Lassa entry inh: inconclusive; Vaccinia mCherry: inconclusive; VACV Venus inh: inconclusive; Marburg entry inh: 15µM*
